# Records with an inconclusive call do not appear. Calls of active or inactive are those of the source. The call rests on the fitted dose curve; in most records, active means well fitted curve in the direction sought with a large enough effect; inconclusive means small, poorly fitted or top-dose-only effect, or another doubt; inactive means no such curve, though single readings can be large; an effect the other way counts as inactive or inconclusive.
# Key:
# [1] = Quantitative High-Throughput drug screen in 47 multiple myeloma cell lines against the NCATS MIPE library collection: Karpas620_DSMZ cell viability assay (AID 1918959); further: nearly all actives have a fitted effect of over 30% in size; further: potency means the concentration at half of the fitted maximal effect
# Procedure, shortened: (§1)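 Inhibition of cell viability is measured here. Each line was plated at 500 cells per well, treated with MIPE 4.0 drugs, kept 48 hours at 37C, then assayed for ATP content by CellTiter-Glo luminescence.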
# [2] = Quantitative High-Throughput drug screen in 47 multiple myeloma cell lines against the NCATS MIPE library collection: KMM1_JCRB cell viability assay (AID 1918960); further: nearly all actives have a fitted effect of over 30% in size
# Procedure, shortened: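 Luminescence from CellTiter-Glo, taken after 5 min at room temperature, reports cellular ATP as viability. Cells (500 per well) had been treated 48 h at 37 °C with MIPE 4.0 compounds, scaled between DMSO and medium-only controls.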
# [3] = Quantitative High-Throughput drug screen in 47 multiple myeloma cell lines against the NCATS MIPE library collection: INA6_PLB cell viability assay (AID 1918965; further: nearly all actives have a fitted effect of over 55% in size; further: potency means the concentration at half of the fitted maximal effect)
# Procedure, shortened: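 qHTS of the MIPE 4.0 collection: 500 myeloma cells/well, 48 h drug exposure at 37C in 5% CO2, then CellTiter-Glo for 5 min at room temperature before luminescence reading.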
# [4] = Quantitative High-Throughput drug screen in 47 multiple myeloma cell lines against the NCATS MIPE library collection: JIM3_ECACC cell viability assay (AID 1918963; further: nearly all actives have a fitted effect of over 35% in size; further: potency means the concentration at half of the fitted maximal effect)
# Procedure, shortened: as §1
# [5] = Quantitative High-Throughput drug screen in 47 multiple myeloma cell lines against the NCATS MIPE library collection: JIM1_ECACC cell viability assay (AID 1918964; further: potency means the concentration at half of the fitted maximal effect)
# Procedure, shortened: (§2)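 Primary qHTS used for cherry-picking: cells at 500/well, library compounds for 48 h (37C, 5% CO2), luminescent ATP assay.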
# [6] = Quantitative High-Throughput drug screen in 47 multiple myeloma cell lines against the NCATS MIPE library collection: KHM11_PLB cell viability assay (AID 1918962); further: nearly all actives have a fitted effect of over 35% in size; further: potency means the concentration at half of the fitted maximal effect
# Procedure, shortened: as §1
# [7] = Quantitative High-Throughput drug screen in 47 multiple myeloma cell lines against the NCATS MIPE library collection: ARD_JJKsccE7 cell viability assay (AID 1918929; further: potency means the concentration at half of the fitted maximal effect)
# Procedure, shortened: as §2
structure (smiles),measurement,setting,value
Cc1ccccc1C(C(=O)NC1CCCC1)N(C(=O)Cn1cnc2ccccc21)c1cccc(F)c1 (stereo unspecified),Potency,[1],inactive
same,Potency,[2],inactive
same,Potency,[3],20.9 µM (active)
O=c1ncn2nc(Sc3ccc(F)cc3F)ccc2c1-c1c(Cl)cccc1Cl,Potency,[4],inactive
same,Potency,[5],inactive
same,Potency,[3],4.18 µM (active)
CCOc1cc(C(=O)Nc2ccc(Cl)c(-c3nc4ccccc4[nH]3)c2)cc(OCC)c1OCC,Potency,[1],13.2 µM (active)
same,Potency,[6],1.18 µM (active)
same,Potency,[3],11.8 µM (active)
C[C@H](NC(=O)Cc1cc(F)cc(F)c1)C(=O)N[C@@H]1C(=O)N(C)c2ccccc2-c2ccccc21,Potency,[1],inactive
same,Potency,[2],inactive
CCCS(=O)(=O)Nc1ccc(F)c(C(=O)c2c[nH]c3ncc(-c4ccc(Cl)cc4)cc23)c1F,Potency,[1],inactive
same,Potency,[2],inactive
same,Potency,[6],23.5 µM (active)
same,Potency,[4],18.7 µM (active)
same,Potency,[3],8.33 µM (active)
CCc1cc(Nc2nccc(-c3c(-c4ccc(OC)c(C(=O)Nc5c(F)cccc5F)c4)nc4ccccn34)n2)c(OC)cc1N1CCC(N2CCN(S(C)(=O)=O)CC2)CC1,Potency,[7],4.69 µM (active)
same,Potency,[4],18.7 µM (active)
same,Potency,[3],2.96 µM (active)
Nc1ncnc2nc(-c3ccc(N4CCOCC4)nc3)cc(-c3cccc(Br)c3)c12,Potency,[1],inactive
same,Potency,[6],inactive
same,Potency,[4],18.7 µM (active)
same,Potency,[3],18.7 µM (active)
O=C1CCc2cc(OCCCCc3nnnn3C3CCCCC3)ccc2N1,Potency,[1],inactive
same,Potency,[4],inactive
same,Potency,[5],inactive
COc1cc(F)c(F)c(Nc2ccc(I)cc2F)c1NS(=O)(=O)C1(C[C@H](O)CO)CC1,Potency,[1],20.9 µM (active)
same,Potency,[4],18.7 µM (active)
same,Potency,[5],16.6 µM (active)
same,Potency,[3],inactive
COCC(=O)NCC=Cc1ccc2ncnc(Nc3ccc(Oc4ccc(C)nc4)c(C)c3)c2c1,Potency,[7],11.8 µM (active)
same,Potency,[4],16.6 µM (active)
same,Potency,[5],16.6 µM (active)
same,Potency,[3],10.5 µM (active)
COc1ccc(-c2c(-c3ccc(O)cc3O)n[nH]c2C)cc1,Potency,[1],42.9 µM (active)
same,Potency,[6],inactive
same,Potency,[3],38.2 µM (active)
CCC(C)n1ncn(-c2ccc(N3CCN(c4ccc(OC[C@H]5CO[C@](Cn6cncn6)(c6ccc(Cl)cc6Cl)O5)cc4)CC3)cc2)c1=O (stereo partly specified),Potency,[1],inactive
same,Potency,[6],inactive
same,Potency,[4],inactive
same,Potency,[3],inactive

# — PubChem BioAssay (NCATS)
